From PubChem BioAssay
Shown are actives, neighbours in structure and some others; about 2.3% of the full set was active somewhere.
WRN helicase inh: WRN helicase (human) inhibition; Q14191; WRN helicase unwinding, fluorescent forked duplex, kinetic; Potency, µM (top dose mostly 114 µM), for inactives: top-dose activity change, negative = inhibition, hits mostly inhibitors; 0.46% of 360,000 active; also: % is scaled to controls: 0 for no effect and ±100 for the full control effect; nearly all actives have a fitted effect of over 55% in size
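Fluorescence dequenching readout, ex 525 nm/em 598 nm, kinetic mode: forked duplex DNA (100 nM final) with adjacent fluorophore and quencher unwound by WRN (20 nM final) with 2 mM ATP. Compound preincubation 15 min, room temperature.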
Pol iota inh: inhibitors of human DNA polymerase iota; Pol iota fluorescent replication assay, 10 min; Potency, µM (titrated, usually from 115 µM), for inactives: top-dose activity, negative = inhibition, most hits filed as inhibitors; 1% of 390,000 active
Target sequence (Q9UNA4 whole entry, looked up): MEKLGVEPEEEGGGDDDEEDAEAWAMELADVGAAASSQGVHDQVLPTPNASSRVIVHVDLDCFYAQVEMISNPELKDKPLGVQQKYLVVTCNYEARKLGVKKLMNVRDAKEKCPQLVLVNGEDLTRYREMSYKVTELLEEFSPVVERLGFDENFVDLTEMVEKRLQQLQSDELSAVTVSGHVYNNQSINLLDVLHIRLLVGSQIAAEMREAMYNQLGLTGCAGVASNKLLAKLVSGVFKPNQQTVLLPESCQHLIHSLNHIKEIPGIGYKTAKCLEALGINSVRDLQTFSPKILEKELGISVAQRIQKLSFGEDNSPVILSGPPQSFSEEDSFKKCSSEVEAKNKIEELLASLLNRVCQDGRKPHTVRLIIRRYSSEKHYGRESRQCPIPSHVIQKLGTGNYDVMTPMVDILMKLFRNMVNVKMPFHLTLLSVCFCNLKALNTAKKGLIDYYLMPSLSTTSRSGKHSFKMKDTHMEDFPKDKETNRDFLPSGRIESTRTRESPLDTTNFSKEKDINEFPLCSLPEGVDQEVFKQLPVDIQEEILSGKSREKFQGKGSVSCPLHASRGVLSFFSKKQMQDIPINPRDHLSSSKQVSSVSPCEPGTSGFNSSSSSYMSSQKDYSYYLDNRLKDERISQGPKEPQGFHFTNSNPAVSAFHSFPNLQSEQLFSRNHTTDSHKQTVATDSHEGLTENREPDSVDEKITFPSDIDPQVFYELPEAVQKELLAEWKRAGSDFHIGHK
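Pol iota at 10 nM preincubated 15 min with compounds at room temperature; reaction started with fluorescent substrate, 50 nM final. Fluorescence read kinetically at 0 and 10 min; buffer-only wells as negative control.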
POLH inh: blocks human DNA polymerase eta activity | 1.2% of 390,000 active | recombinant Pol eta, fluorescent DNA replication assay | Q9Y253 | AID 588591 | Potency, µM (highest dose often 114 µM), without a hit: top-dose activity change, negative = inhibition, actives largely listed as inhibitors; also: % is scaled to controls: 0 for no effect and ±100 for the full control effect
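Pol eta (10 nM) was preincubated with compounds for 15 min at room temperature, after which fluorescent replication substrate (50 nM final) was added to start the reaction. Fluorescence was read kinetically at 0 and 10 min.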
POLB inh: inhibitors of human DNA polymerase beta. AID 485314. P06746. 1.3% of 340,000 active. Pol beta primer extension/strand displacement, fluorescence kinetic. Potency, µM (doses to about 114 µM), without a hit: at the top dose activity change, negative = inhibition, usual class: inhibitors; also: % is scaled to controls: 0 for no effect and ±100 for the full control effect
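Enzyme-only controls used 10 nM Pol beta; buffer lacking enzyme served as negative control. Compound preincubated 15 min, then 50 nM substrate added; 0 and 10 min reads at room temperature.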
Pol kappa inh: DNA polymerase kappa (human) inhibition | AID 588579 | 0.53% of 400,000 active | Q9UBT6 | purified Pol kappa, fluorescent DNA synthesis assay, 10 min | Potency, µM (top dose mostly 107 µM), without a hit: at the highest dose activity, negative = inhibition, most hits filed as inhibitors; also: % is scaled to controls: 0 for no effect and ±100 for the full control effect
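Readout: fluorescence, taken kinetically at 0 and 10 min. Conditions: 10 nM Pol kappa, 15 min RT compound preincubation, 50 nM substrate final. Controls: enzyme-free buffer wells.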
Numbers without * were called inactive; [ ] = dose if it differs, or a comment. Calls follow the shape of the dose curve; as a rule, active = well fitted curve in the direction sought with a large enough effect; inconclusive = small, poorly fitted or top-dose-only effect, or another doubt; inactive = no such curve, though single readings can be large; an effect the other way counts as inactive or inconclusive. Potency is read from the fitted curve at half-maximal effect.

O=C(COC(=O)c1ccc([N+](=O)[O-])s1)NCCc1ccccc1 was read as WRN helicase inh 28%, Pol iota inh 56µM*, POLH inh inconclusive and Pol kappa inh inconclusive.
For c1cc2[nH]snc2c2nc(C3CC3)nc12 the results were WRN helicase inh -15%[57.1 µM], Pol iota inh inconclusive, POLH inh 79µM*, POLB inh 4% and Pol kappa inh -8%.
For O=C(N/N=C/c1ccncc1)c1ccc(NC(=O)c2cccc(Cl)c2)cc1 the results were WRN helicase inh -35%, Pol iota inh inconclusive, POLH inh inconclusive, POLB inh 8.9µM* and Pol kappa inh inconclusive.
CC1Cc2cc(/C(O)=C3/C(=O)C(=O)N(CC4CCCO4)C3c3ccco3)ccc2O1 (stereo unspecified) was read as WRN helicase inh -13%[57.1 µM], Pol iota inh inconclusive, POLH inh 14µM*, POLB inh 22µM* and Pol kappa inh -25%.
CC(C)c1ccc(Cn2cnc3c(cnn3C(C)(C)C)c2=O)cc1 was read as Pol iota inh -7% and Pol kappa inh 0%.
Screening Cc1ccc(S(=O)(=O)Cc2ccc(C(=O)N3CCN(c4cc(C)ccc4C)CC3)o2)cc1 returned WRN helicase inh -17%, Pol iota inh inconclusive, POLH inh -7%, POLB inh 40µM* and Pol kappa inh -25%.
Screening COc1cc(C2CC(=O)N3CN(c4ccccc4C)CSC3=C2C#N)cc(OC)c1OC (stereo unspecified) returned POLB inh -2%.
`Cc1ccc(N(CC(O)COCc2ccco2)S(=O)(=O)c2ccc(C)cc2)cc1` (stereo unspecified) gave WRN helicase inh inconclusive, Pol iota inh inconclusive, POLH inh 50µM*, POLB inh 22µM* and Pol kappa inh 89µM*.
`COC(=O)c1ccsc1NC(=O)c1cccc(OC)c1` gave WRN helicase inh -5%, Pol iota inh 89µM*, POLH inh -25%, POLB inh -1% and Pol kappa inh -5%.
For CSc1nc(N2CCN(CCO)CC2)c2sc3nc(-c4ccco4)c4c(c3c2n1)CCC4 the results were POLB inh -12%.
Screening COc1cc2c(cc1NS(=O)(=O)c1cccc(C#N)c1)n(C)c(=O)n2C returned Pol iota inh 30%, POLH inh -16%, POLB inh 5% and Pol kappa inh -1%[60.1 µM].
`O=C(Cc1ccc(Cl)cc1)N/N=C/c1ccc(O)c(O)c1` gave WRN helicase inh -19% and POLH inh inconclusive.
CC[C@H](C)[C@H](NC(=O)[C@H](Cc1ccc(O)cc1)NC(=O)[C@@H]1CCCN1C(=O)[C@H](CCCCN)NC(=O)[C@@H](N)CCCCN)C(=O)N[C@@H](CC(C)C)C(=O)O was read as Pol kappa inh 18%[60.1 µM].
O=C(CSc1nc2cc(Cl)ccc2s1)NC(=O)NCc1ccco1 was read as WRN helicase inh inconclusive, Pol iota inh 19%, POLH inh 35µM*, POLB inh 45µM* and Pol kappa inh inconclusive.
For C/C(CC(=O)Nc1cccc(Cl)c1Cl)=N\NC(=O)c1ccccc1C the results were WRN helicase inh -8%, Pol iota inh 9%, POLH inh -12%, POLB inh 50µM* and Pol kappa inh 1%.
`CC1=CC2=NC(=O)/C(=C/c3coc4ccc(Cl)cc4c3=O)C(=N)N2O1` gave WRN helicase inh -15%, Pol iota inh 39%, POLH inh inconclusive, POLB inh inconclusive and Pol kappa inh -16%.
`CN(C)c1ccc(/C=C/c2ccnc3ccc(F)cc23)cc1` gave Pol iota inh -3% and Pol kappa inh 0%.
For C#CCOCCOCCOCCNc1nc(N2CCN(C(=O)CCCCCCCCCCNC(=O)[C@H](CCCCN)n3cc(C)nn3)CC2)nc(N2CCN(C(=O)CCCCCCCCCCNC(=O)[C@H](CCCN=C(N)N)n3cc(C[C@@H](C)CC)nn3)CC2)n1 the results were WRN helicase inh 45µM*, Pol iota inh inconclusive, POLH inh inconclusive and Pol kappa inh inconclusive.
For COc1ccccc1NC(=O)c1c(NCc2sccc2C)sc2c1CCCCC2 the results were Pol iota inh -12%, POLH inh -9%, POLB inh -15% and Pol kappa inh -8%[60.1 µM].
For CCOC(=O)C1C(=O)C=C(/C=C/c2ccc(N(C)C)cc2)CC1c1ccccc1 (stereo unspecified) the results were WRN helicase inh 50µM*, Pol iota inh inconclusive, POLH inh -29%, POLB inh 1% and Pol kappa inh -10%.
Screening Cc1cc(C)c(NC(=O)COC(=O)c2ccc([N+](=O)[O-])s2)c(C)c1 returned WRN helicase inh 6%, Pol iota inh 27%, POLH inh -13%, POLB inh -6% and Pol kappa inh -18%.
COc1ccc(C#Cc2c(-c3ccc(OC)cc3)oc3ccc(-c4ccc(OC)cc4)cc23)cc1 was read as WRN helicase inh -10%, Pol iota inh 8%, POLH inh -4% and Pol kappa inh -14%.
c1coc(-c2nnc(-c3ccco3)nn2)c1 was read as WRN helicase inh 20µM*, Pol iota inh inconclusive, POLH inh 8.9µM*, POLB inh 7.9µM* and Pol kappa inh 18µM*.
Screening COc1ccc(-c2onc(C)c2C)cc1S(=O)(=O)N1c2ccccc2CC1C (stereo unspecified) returned Pol iota inh 13%, POLH inh inconclusive, POLB inh inconclusive and Pol kappa inh -10%.
Screening Cc1ccccc1CCNC(=O)c1ccc(Cn2c(=O)c3cccn3c3cccnc32)cc1 returned Pol iota inh inconclusive, POLH inh 89µM*, POLB inh inconclusive and Pol kappa inh 3%.
`FC(F)c1nc2ccccc2[nH]1` gave WRN helicase inh 9%, Pol iota inh 24%, POLH inh 0%, POLB inh 50µM* and Pol kappa inh -5%.
Screening CC(C)OC(=O)c1cc(-c2ccc(C=O)o2)ccc1Cl returned WRN helicase inh -9%, Pol iota inh 7%, POLH inh inconclusive, POLB inh 20µM* and Pol kappa inh -8%.
`CC[C@H](C)[C@H](NC(=O)[C@@H](NC(=O)CNC(=O)[C@@H](N)CC(C)C)[C@@H](C)O)C(=O)N1CCC[C@H]1C(=O)NCC(=O)O` gave Pol kappa inh 15%[60.1 µM].
COc1cc(OC)c2c(c1C(CCN1CCN(c3ccccc3)CC1)c1ccc(N(C)C)cc1)OC(=O)CC2c1ccc(N(C)C)cc1 (stereo unspecified) was read as Pol iota inh 28% and Pol kappa inh 14%.
